Rows were chosen to be rich in hits. Some 5.9% of all compounds tested hit in one or more screens of this group.
Coupling enz: coupling enzyme interference in Giardia aldolase counter-screen; coupling enzyme system counterscreen, AmpLite Red fluorescence; activity change, negative = inhibition, % at 58.2 µM, hits read low; actives 0.67% (n = 290,000); AID 2472; in the data active = activity change below about -30%
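First, compound is pin-transferred into glyceraldehyde-3-phosphate coupling-enzyme reagent at 57.5 uM final and held 10 min at RT. Next, substrate, coupling system and AmpLite Red are added. After 20 min RT, fluorescence (525/598 nm) is read.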
TrxR1 substrate: substrates of rat thioredoxin reductase 1. O89049. purified TrxR1 substrate turnover, NADPH consumption readout. Potency, µM (highest dose often 114 µM), inactives show at the top dose activity change, negative = substrate turnover. actives 0.01% (n = 390,000); also: potency is read from the fitted curve at half-maximal effect; nearly all actives have a fitted effect of over 50% in size
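Rat TrxR1, dispensed at 90 nM, was prereduced with 400 uM NADPH (final) for 5 min at ~22 deg C, then incubated with compound 15 min before 400 uM selenite. A first-read NADPH fluorescence drop versus no-compound background flagged substrates.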
RORgamma inh: ROR gamma (mouse) transcription inhibition; actives 5.4% (n = 310,000); P51450; AID 2551; Potency, µM (top dose mostly 53.6 µM), inactives show at the top dose activity change, negative = inhibition, most hits filed as inhibitors; Drosophila S2 Gal4-RORgamma UAS-luciferase reporter, 20 h; also: potency is read from the fitted curve at half-maximal effect; nearly all actives have a fitted effect of over 60% in size
Target sequence (P51450 whole entry, looked up, the tested form may be a part): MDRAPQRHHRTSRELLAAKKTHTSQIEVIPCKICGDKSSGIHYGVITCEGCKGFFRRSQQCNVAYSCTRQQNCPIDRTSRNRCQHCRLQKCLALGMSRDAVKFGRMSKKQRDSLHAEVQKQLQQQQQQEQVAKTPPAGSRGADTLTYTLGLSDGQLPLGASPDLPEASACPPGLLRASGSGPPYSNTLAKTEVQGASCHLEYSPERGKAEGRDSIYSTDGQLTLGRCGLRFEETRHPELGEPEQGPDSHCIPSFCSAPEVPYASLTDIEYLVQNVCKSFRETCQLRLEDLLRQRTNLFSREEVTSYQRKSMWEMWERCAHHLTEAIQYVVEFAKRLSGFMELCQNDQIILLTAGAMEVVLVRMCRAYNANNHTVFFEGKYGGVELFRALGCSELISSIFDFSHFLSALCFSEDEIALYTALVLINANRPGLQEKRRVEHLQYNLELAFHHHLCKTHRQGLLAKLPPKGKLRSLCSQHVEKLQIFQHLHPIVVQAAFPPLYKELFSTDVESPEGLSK
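Stable Schneider cell line, Gal4 DNA-binding domain fused to ROR gamma, UAS-luciferase. Cmpd 1 hr RT → CuSO4 700 uM final → 20 hr RT → luciferase reagent 10 min → luminescence.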
GALK inh: blocks human galactokinase activity; P51570; Purified GALK, Kinase-Glo residual ATP luminescence; Potency, µM (highest dose often 57.5 µM), without a hit: at the top dose activity change, negative = inhibition, most hits filed as inhibitors; actives 0.007% (n = 270,000); AID 1868; also: potency is read from the fitted curve at half-maximal effect
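Human GALK (5 nM) with 35 uM ATP and 100 uM galactose in 20 mM HEPES pH 8.0, 5 mM MgCl2, 60 mM NaCl, 1 mM DTT, 0.01% BSA. After 1 h at room temperature, leftover ATP was read by Kinase-Glo Plus luminescence.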
rTrxR1 inhibitor: rat TrxR1 inhibition; O89049; actives 1% (n = 390,000); Potency, µM (series often up to 114 µM), for inactives: top-dose activity change, negative = inhibition, actives largely listed as inhibitors; AID 588453; recombinant rTrxR1, NADPH fluorescence consumption, selenite substrate; also: potency is read from the fitted curve at half-maximal effect; nearly all actives have a fitted effect of over 65% in size
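Rat TrxR1 (90 nM in the dispensed reagent) was pre-reduced with 400 uM NADPH for 5 min at room temperature, then incubated with compound for 15 min. After 400 uM selenite was added, NADPH fluorescence (Ex 340/Em 450 nm) was followed for 8 min.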
Gal4-VP16 FLuc: inhibits Gal4-VP16 luciferase reporter, ROR gamma counter-screen; actives 3.5% (n = 310,000); Potency, µM (titrated, usually from 53.6 µM), for inactives: top-dose activity, negative = inhibition, hits mostly inhibitors; Drosophila S2 Gal4-VP16 UAS-luciferase, luminescence, 20 h; AID 2546;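 also: Gal4-VP16 expression switched on by copper sulfate through the metallothionein promoter; potency is read from the fitted curve at half-maximal effect; nearly all actives have a fitted effect of over 50% in size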
* marks the source's active call; other numbers are inactive results; ? = inconclusive; . = no result given; [ ] = dose if it differs, or a comment. Unless noted, calls follow the shape of the dose curve; as a rule, active = well fitted curve in the direction sought with a large enough effect; inconclusive = small, poorly fitted or top-dose-only effect, or another doubt; inactive = no such curve, though single readings can be large; an effect the other way counts as inactive or inconclusive. % is scaled to controls: 0 for no effect and ±100 for the full control effect.

SMILES | Coupling enz | TrxR1 substrate | RORgamma inh | GALK inh | rTrxR1 inhibitor | Gal4-VP16 FLuc
CCC(C)C(=O)N1CCc2cc(-c3csc(N)n3)ccc21 (stereo unspecified) | -1 | -4% | 8% | -4% | -2% | -4%
N#CC1=C(S)N(c2ccccc2)C(c2ccc(-c3ccc(Cl)c(Cl)c3)o2)NC1=O (stereo unspecified) | 0 | -4% | 10µM* | -17% | ? | ?
CC(C)(C)OC(=O)C[C@H]1C/C=C\C[C@@H](CC(=O)N(CCO)Cc2ccccc2)C(=O)N2CCC[C@@H]2COC1=O | . | 0% | . | . | 5% | .
CC(C)(C)c1ccc(-n2ncc3c2CCCC3NC(=O)CN2CCOC2=O)cc1 (stereo unspecified) | . | 0% | -3% | -2% | 19% | 13µM*
O=C(O)CSCC(=O)Nc1ccc(-c2nc3ccccc3s2)cc1 | 11 | 161% | ? | . | -10% | -22%
C[C@@H](NC(=O)c1nc[nH]c1C(=O)NCCCCCNC(=O)OC(C)(C)C)c1ccccc1 | . | 0% | . | . | 21% | .
CCCCCc1ccc(OCCCC[n+]2ccc(C)cc2)c(CCCCC)c1 | -6 | -10% | 2µM* | 5% | 1% | 2.8µM*
COCCN(C(=S)Nc1ccc(C)cc1C)C(C)c1ccco1 (stereo unspecified) | 0 | 4% | 14µM* | -2% | 4% | -96%
O=C(CCCCC(=O)OCC1COCO1)OCC1COCO1 (stereo unspecified) | . | -2% | . | . | -5% | .
COc1ccc(-c2cn3c4c(sc3n2)CCCC4)cc1 | -18 | 0% | 11µM* | 4% | -4% | 10µM*
CCOC(=O)N=Nc1c(O)n(CC(=O)OC)c2ccccc12 | -2 | -11% | 3% | 2% | 0%[57.1 µM] | 4%
CCOc1cc(NC(=S)NCc2ccco2)c(OCC)cc1NC(=O)CC(C)C | -1 | -12% | ? | 1% | -10% | -16%
CC[C@@H](C(=O)[C@@H](C)[C@@H](O)[C@H](C)CCc1ccc(C)c(O)c1C(=O)O)[C@H]1O[C@](CC)([C@H]2CC[C@](O)(CC)[C@H](C)O2)C[C@@H]1C | 2 | 1% | ? | . | -4% | 6.3µM*
CCOc1ccccc1-c1nc(CN2CCN(C(=O)c3ccco3)CC2)c(C)o1 | 0 | -11% | -29% | 1% | ? | 1%
Cc1nnc(SCc2ccc(Cl)c(Cl)c2)s1 | 3 | -5% | 16% | 8% | 0% | 6%
CCC(C)Nc1ccc(NC(C)CC)cc1 (stereo unspecified) | . | ? | ? | . | 20µM* | ?
COCC(=O)Nc1sc2c(c1C(=O)OC)CCCC2 | 2 | 0% | 36% | -2% | 8% | -13%
COc1ccc(C(=O)CC(=O)C(=O)Nc2cc(C)ccc2C)cc1 | -1 | 5% | 7.1µM* | -3% | 4% | 10µM*
COc1cccc(NS(=O)(=O)c2ccc(S(=O)(=O)N3CCOCC3)cc2)c1 | -3 | 3% | 1%[10 µM] | 0% | 20% | 3%
CCOc1ccc(-c2nc(=S)[nH][nH]2)cc1 | 8 | 9%[57.1 µM] | 5µM* | -1% | -30%[57.1 µM] | 22µM*
Cc1ccc(C(=O)Nc2ccccc2C(=O)Nc2ccccn2)cc1Cl | -2 | 15% | ? | 8% | 11%[57.1 µM] | 16µM*
COc1ccc(-c2csc(NC(=O)C3=COCCO3)n2)c(OC)c1 | . | -1% | . | . | 1% | .
CC(C)(C)N/N=C/c1cc(Cl)cc([N+](=O)[O-])c1O | -3 | -6% | -10% | 0% | -3% | 2%
CCOC(=O)N1CCN(C(=O)CSCc2ccccc2Cl)CC1 | 2 | -23%[57.1 µM] | 1% | . | 16%[57.1 µM] | 0%
Cc1cc2nc(-c3ccccc3)cc(=O)n2[nH]1 | -2 | 38%[57.1 µM] | 13µM* | 7% | 10%[57.1 µM] | ?
COc1cccc(NC(=O)CSc2nnc(-c3ccc(C)cc3)o2)c1 | 2 | 4% | ? | 2% | 39% | 13µM*
c1cc2c(cc1C1CCCN1)OCCCO2 (stereo unspecified) | -1 | 4% | -38% | -3% | 45µM* | 3%
CCOC(=O)CSc1nsc(SCC(=O)OCC)c1C#N | 7 | -7% | 28% | 1% | 1% | 0%
O=C(NCCn1c(C(F)(F)F)nc2cc(C(F)(F)F)ccc21)[C@H]1CCCN1c1nc(CN2CCCCC2)cs1 | -2 | 13%[57.1 µM] | -17% | . | 35% | 1%
O=C(NNC(=S)NC1CCCCC1)c1sc2ccccc2c1Cl | -3 | -15% | 2.8µM* | -4% | -31% | 13µM*
